“And” between values parts separate entries of the source, which are not always exact repeats. Identical values can stand only once. In all, about 350,000 compounds went through this assay and about 6,000 (1.7%) were called active. About 5% were inconclusive and are not listed. Rule as the data show it: active = CPE inhibition above about 20% (passing the limit was not always enough); inconclusive = no clear call, values can overlap the other calls; tested in BHK-21 cells. The entries come from a sample that favours actives as a whole.
Assay: protection of cells from dengue 2 killing – plate reader, single concentration, primary screen (AID 651640);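 also: 0% = median of neutral control wells and 100% = median of positive control wells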
Details: DENV2-infected cells, cytopathic effect rescue, at 9.99 µM, stronger effect = higher value
In the case of `O=C(C[C@H]1C[C@H]2c3cc(NC(=O)Nc4ccc(F)cc4)ccc3O[C@H]2[C@H](CO)O1)NCC1CC1`, the CPE inhibition is reported as -5.03% (inactive).
With `COc1ccc(CCC(=O)N2CCN(S(=O)(=O)c3ccc(OC)cc3)CC2)cc1` the CPE inhibition was -8.26% (inactive).
For `CC(C)NC(=O)Nc1ccc2c(c1)C(=O)N([C@H](C)CO)C[C@@H](C)[C@@H](CN(C)S(=O)(=O)c1cccs1)OCCCC[C@@H](C)O2`, the CPE inhibition was -0.241% (inactive).
In the case of `CCCc1nc2ccccc2n1C(C)C(=O)NC(C)(C)C` (stereo not drawn), the CPE inhibition is reported as 34.6% (active).
In the case of `C[C@@H]1CN([C@@H](C)CO)C(=O)c2cc(NC(=O)Nc3cccc4ccccc34)ccc2O[C@H]1CN(C)Cc1ccc(Oc2ccccc2)cc1`, the CPE inhibition is reported as 29.3% (active).
For `CCOc1ccccc1Nc1ccc(C(=O)O)cc1[N+](=O)[O-]`, the CPE inhibition was 2.94% (inactive).
For `COCC(=O)Nc1ccc2c(c1)C(=O)N(C)C[C@@H](OC)[C@@H](C)CN(C(=O)c1ccccc1)[C@@H](C)CO2`, the CPE inhibition was 0.375% (inactive).
In the case of `COC(=O)C[C@@H]1C=C[C@@H](NS(=O)(=O)c2cccc(OC)c2)[C@@H](CO)O1`, the CPE inhibition is reported as 1.84% (inactive).
For `C[C@H](CO)N1C[C@H](C)[C@H](CN(C)C(=O)Nc2ccc(C(F)(F)F)cc2)OCCCC[C@H](C)Oc2ccc(NC(=O)C3CCCCC3)cc2C1=O`, the CPE inhibition was 21.9% (active).
In the case of `Cc1noc(C)c1NC(=O)N(C)C[C@@H]1Oc2ccc(NC(=O)Nc3cccc4ccccc34)cc2CC(=O)N([C@@H](C)CO)C[C@H]1C`, the CPE inhibition is reported as 3.02% (inactive).
For `Cc1[nH]c2ccccc2c1CC(=O)Nc1ccc(Nc2cccnc2)c(-c2cccc(Cl)c2)c1`, the CPE inhibition was -3.53% (inactive).
In the case of `Cc1ccccc1S(=O)(=O)N1CC(=O)N2[C@H](CO)[C@H](c3ccc(C#CC4CC4)cc3)[C@@H]2C1`, the CPE inhibition is reported as 5.14% (inactive).
For `Cc1ccc(N2CC(C(=O)N3CCC4(CC3)CC(=O)c3ccccc3O4)CC2=O)cc1C` (stereo not drawn), the CPE inhibition was -6.93% (inactive).
For `C[C@@H]1CCCCO[C@@H](CN(C)C(=O)C2CCCCC2)[C@H](C)CN([C@H](C)CO)C(=O)c2cc(NC(=O)CCC(F)(F)F)ccc2O1`, the CPE inhibition was 74.2% (active).
In the case of `C[C@H]1CCCCO[C@H](CN(C)Cc2ccccc2)[C@@H](C)CN([C@@H](C)CO)C(=O)c2cc(NC(=O)c3ccccc3)ccc2O1`, the CPE inhibition is reported as 48.2% (active).
In the case of `COC(=O)CCCCCCC(=O)Nc1ccc(C2OC(CSc3nc(-c4ccccc4)c(-c4ccccc4)o3)CC(c3ccc([N+](=O)[O-])cc3)O2)cc1` (stereo not drawn), the CPE inhibition is reported as -6.28% (inactive).
With `O=S(=O)(c1ccccc1)N1CC[C@@H]2[C@@H](CO)Nc3ccc(-c4ccccc4F)cc3[C@@H]21` the CPE inhibition was 16.3% (inactive).
In the case of `O=C(C[C@H]1C[C@@H]2c3cc(NC(=O)c4ccc5c(c4)OCO5)ccc3O[C@@H]2[C@@H](CO)O1)NCCN1CCCCC1`, the CPE inhibition is reported as -1.97% (inactive).
In the case of `COc1ccc(N(CC(=O)N/N=C/c2cccs2)S(=O)(=O)c2ccc(OC)c(OC)c2)cc1`, the CPE inhibition is reported as 6.81% (inactive).
In the case of `C[C@@H]1CCCCO[C@@H](CN(C)C(=O)Nc2ccc(F)cc2)[C@H](C)CN([C@@H](C)CO)C(=O)c2cc(NS(C)(=O)=O)ccc2O1`, the CPE inhibition is reported as -6.59% (inactive).
With `C[C@@H]1CN([C@@H](C)CO)C(=O)c2cc(N(C)C)ccc2O[C@H]1CN(C)Cc1ccc(C(F)(F)F)cc1` the CPE inhibition was 2.48% (inactive).
With `C/C=C/c1ccc(C2[C@H]3CNC[C@@H]2N3C(=O)Nc2ccc(F)cc2)cc1` (stereo partly drawn) the CPE inhibition was 0.029% (inactive) and 10.5% (inactive).
For `COc1cccc(S(=O)(=O)N[C@H]2C=C[C@@H](CC(=O)NCc3ccc(F)cc3)O[C@@H]2CO)c1`, the CPE inhibition was 3.36% (inactive).
For `CO[C@@H]1CN(C)C(=O)c2ccc(NC(=O)C3CC3)cc2OC[C@@H](C)N(CC2CCOCC2)C[C@H]1C`, the CPE inhibition was 0.64% (inactive).
With `Cc1ccccc1-c1ccc2c(c1)O[C@@H](CN(C)Cc1ccc(C(=O)O)cc1)[C@H](C)CN([C@H](C)CO)S2(=O)=O` the CPE inhibition was 0.324% (inactive).
For `COc1ccc(S(=O)(=O)Nc2ccc3c(c2)CC(=O)N([C@H](C)CO)C[C@@H](C)[C@H](CN(C)S(=O)(=O)c2c(C)noc2C)O3)cc1`, the CPE inhibition was -6.33% (inactive).
For `O=C(c1ccc(F)cc1)N1CC(=O)N2[C@H](CO)[C@H](c3ccc(-c4ccccc4F)cc3)[C@@H]2C1`, the CPE inhibition was 7.8% (inactive).
For `C[C@H](CO)N1C[C@H](C)[C@H](CN(C)S(=O)(=O)c2cn(C)cn2)OCCCC[C@H](C)Oc2ccc(N(C)C)cc2C1=O`, the CPE inhibition was 1.23% (inactive).
For `CCC(CC)COC(=O)C1=C(C)NC(=O)NC1c1ccc([N+](=O)[O-])cc1` (stereo not drawn), the CPE inhibition was 4.17% (inactive).
With `COc1cccc(-c2ccc3c(c2)O[C@H](CN(C)C(=O)C2CCOCC2)[C@H](C)CN([C@H](C)CO)S3(=O)=O)c1` the CPE inhibition was -2.8% (inactive).
In the case of `Cc1noc(C)c1S(=O)(=O)Nc1ccc2c(c1)C(=O)N([C@@H](C)CO)C[C@@H](C)[C@@H](CN(C)C)O2`, the CPE inhibition is reported as 1.2% (inactive).
For `CC(C)NC(=O)N(C)C[C@H]1OCCCC[C@H](C)Oc2ccc(NC(=O)CCC(F)(F)F)cc2C(=O)N([C@H](C)CO)C[C@H]1C`, the CPE inhibition was 7.36% (inactive).
With `CO[C@H]1CN(C)C(=O)c2cc(NC(=O)c3ccccc3)ccc2OC[C@H](C)NC[C@H]1C` the CPE inhibition was -12.8% (inactive).
For `C[C@@H]1CCCCO[C@@H](CN(C)C(=O)Nc2ccc(C(F)(F)F)cc2)[C@H](C)CN([C@H](C)CO)C(=O)c2cc(NC(=O)C3CCCCC3)ccc2O1`, the CPE inhibition was 22.5% (active).
With `O=C(Nc1ccccc1)N[C@@H]1CC[C@H](CCn2cc(-c3ccccc3F)nn2)O[C@@H]1CO` the CPE inhibition was 10.9% (inactive).
With `O=C1O[C@@H](c2ccccc2)[C@@H](c2ccccc2)N2[C@@H](c3ccccc3OCCO)[C@]3(C(=O)Nc4ccc(C#CC5(O)CCCCCC5)cc43)[C@@H](C(=O)N3CCCCCCC3)[C@H]12` the CPE inhibition was -1.79% (inactive).
In the case of `O=C(OCc1ccccc1)N1CCC2CC1c1cc(N3CCN(S(=O)(=O)c4cc(Cl)cc(Cl)c4)CC3)ccc12` (stereo not drawn), the CPE inhibition is reported as -5.76% (inactive).
In the case of `O=C1CC2(CCN(C(=O)COc3ccc(F)cc3)CC2)Oc2ccccc21`, the CPE inhibition is reported as 29.9% (active).
With `COC(=O)[C@]12C[C@H](CC(=O)N3CCN(C(=O)C4CC4)CC3)C(=O)N(Cc3ccc4c(c3)OCO4)C1=C[C@H](C(C)(C)C)O[C@@H]2C` the CPE inhibition was 0.269% (inactive).
For `Cc1ccccc1OCCC(=O)OCC(=O)NCCc1ccc(S(N)(=O)=O)cc1`, the CPE inhibition was 47.5% (active).
With `O=C(CN1CCc2cc3c(cc2C1)OCCCO3)Nc1ccccc1` the CPE inhibition was 28.1% (active).
With `C[C@@H](O)C#Cc1ccc([C@@H]2[C@@H](CO)N3CCCCN(C(=O)c4ccc(F)cc4)C[C@@H]23)cc1` the CPE inhibition was 2.55% (inactive).
For `CCc1nc2c(OCCc3cccc(OC)c3)cccn2c1N(C)C(=O)c1ccc(C)cc1`, the CPE inhibition was 35.1% (active).
In the case of `COc1ccc2c3c(n(C)c2c1)[C@H](CO)N(C(=O)CC1CC1)CC31CCN(Cc2nccs2)CC1`, the CPE inhibition is reported as -5.74% (inactive).
For `Cc1noc(C)c1S(=O)(=O)Nc1ccc2c(c1)C(=O)N([C@@H](C)CO)C[C@H](C)[C@H](CN(C)CC1CCCCC1)OCCCC[C@H](C)O2`, the CPE inhibition was -11.5% (inactive).
With `C[C@H](CO)N1C[C@H](C)[C@@H](CN(C)C(=O)Nc2ccc3c(c2)OCO3)Oc2ccc(NC(=O)NC3CCCCC3)cc2CC1=O` the CPE inhibition was 9.47% (inactive).
For `COCC(=O)N(C)C[C@@H]1Oc2ncc(-c3ccccc3OC)cc2C(=O)N([C@@H](C)CO)C[C@@H]1C`, the CPE inhibition was 0.798% (inactive).
In the case of `C[C@@H]1CN([C@H](C)CO)C(=O)c2cc(C#CC3CCCC3)cnc2O[C@@H]1CN(C)C(=O)C1CCC1`, the CPE inhibition is reported as 0.319% (inactive).
For `C[C@H]1CCCCO[C@H](CN(C)S(=O)(=O)c2ccc(F)cc2)[C@@H](C)CN([C@@H](C)CO)C(=O)c2cc(NS(=O)(=O)c3cn(C)cn3)ccc2O1`, the CPE inhibition was 12.6% (inactive).
In the case of `C[C@@H]1CCCCO[C@@H](CN(C)C(=O)NC2CCCCC2)[C@H](C)CN([C@@H](C)CO)C(=O)c2cc(NC(=O)Nc3ccc(F)cc3)ccc2O1`, the CPE inhibition is reported as 24.1% (active).
With `C/C=C/c1ccccc1[C@H]1[C@@H](C#N)N(c2nc(CC)cs2)[C@@H]1CO` the CPE inhibition was -4.18% (inactive).
In the case of `CO[C@@H](CN(C)C(=O)c1cnccn1)[C@H](C)CN([C@H](C)CO)S(=O)(=O)c1ccc(C)cc1`, the CPE inhibition is reported as -0.652% (inactive).
In the case of `COC(=O)CN1C(=O)[C@H]2[C@@H](/C=C/c3ccccc3)N3C(=O)CN(Cc4ccccc4)C(=O)[C@@]3(Cc3ccccc3)[C@H]2C1=O`, the CPE inhibition is reported as -11.1% (inactive).
In the case of `Cc1cccc(NC(=O)COC(=O)CCc2ccccc2)c1C`, the CPE inhibition is reported as 0.193% (inactive).
For `CO[C@H]1CN(C)C(=O)c2cc(NC(=O)c3nc4ccccc4s3)ccc2OC[C@H](C)N(Cc2cccnc2)C[C@@H]1C`, the CPE inhibition was 21.1% (active).
In the case of `COc1ccc(-c2cn(CC[C@H]3CC[C@@H](NC(=O)CCN4CCCCC4)[C@H](CO)O3)nn2)cc1`, the CPE inhibition is reported as -5.26% (inactive).
With `O=C(C[C@H]1CC[C@H](NC(=O)C2CCC2)[C@@H](CO)O1)Nc1nccs1` the CPE inhibition was 0.802% (inactive).
In the case of `C/C=C/c1cnc2c(c1)C(=O)N([C@@H](C)CO)C[C@@H](C)[C@@H](CN(C)C(=O)c1cnccn1)O2`, the CPE inhibition is reported as 2.38% (inactive).
For `CO[C@@H]1CN(C)C(=O)c2cc(NC(=O)c3cnccn3)ccc2OC[C@@H](C)N(CC2CC2)C[C@H]1C`, the CPE inhibition was -5.97% (inactive).
With `Cc1noc(C)c1NC(=O)Nc1ccc2c(c1)C(=O)N([C@H](C)CO)C[C@H](C)[C@H](CN(C)Cc1ccc(C(=O)O)cc1)OCCCC[C@H](C)O2` the CPE inhibition was 3.28% (inactive).
With `O=C(NC1CCCCC1)C1CCCN(S(=O)(=O)c2ccc(Br)s2)C1` (stereo not drawn) the CPE inhibition was 2.35% (inactive).
In the case of `C[C@H](CO)N1C[C@H](C)[C@@H](CN(C)Cc2ccc(Cl)c(Cl)c2)Oc2ccc(NC(=O)Nc3ccc(C(F)(F)F)cc3)cc2CC1=O`, the CPE inhibition is reported as -2.55% (inactive).
With `COC(=O)[C@]12CCCCC=C1N(Cc1ccc3c(c1)OCO3)C(=O)[C@H](CC(=O)NCc1cccs1)C2` the CPE inhibition was -4.45% (inactive).

— PubChem BioAssay AID651640 (Broad Institute, 2012)
